What all share (assay): protein-binding microarray (PBM); PBM: ~300 nM protein, 6 mM HEPES pH 7.8, 80 mM KCl, 0.5 mM EDTA, 0.5 mM EGTA, 6% glycerol, 35 ng/ul poly-dIdC, 1% milk, 1 h, room temperature; Ap Aiptasia and Nv Nematostella (sea anemones) / Co Capsaspora / Aq Amphimedon (sponge) / Dm Drosophila / Hu human; RHD is the Rel homology domain; high values mean tight binding
Holding throughout (settings): dsDNA, one strand shown

The target in assay [1] is T1, GST-Ap-NF-kB RHD (Exaiptasia pallida (Aiptasia), UniProt A0A913YAJ5 2-422).
T1 sequence: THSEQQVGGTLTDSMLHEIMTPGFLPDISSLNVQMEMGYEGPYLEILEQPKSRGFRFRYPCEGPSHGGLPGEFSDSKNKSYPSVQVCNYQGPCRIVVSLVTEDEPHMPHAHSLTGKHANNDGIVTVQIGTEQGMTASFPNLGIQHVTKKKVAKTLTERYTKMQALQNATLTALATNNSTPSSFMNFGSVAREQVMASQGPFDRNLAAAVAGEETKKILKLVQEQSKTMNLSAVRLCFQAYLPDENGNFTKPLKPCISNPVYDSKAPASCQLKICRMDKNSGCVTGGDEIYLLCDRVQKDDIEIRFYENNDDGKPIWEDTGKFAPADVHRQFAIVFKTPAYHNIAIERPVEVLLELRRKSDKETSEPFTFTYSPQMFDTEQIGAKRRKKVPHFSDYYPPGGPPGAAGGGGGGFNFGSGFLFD

In assay [2] the target is T2, GST-Nv-NF-kB (Cys allele) (Nematostella vectensis, UniProt E5G601 2-411).
T2 sequence: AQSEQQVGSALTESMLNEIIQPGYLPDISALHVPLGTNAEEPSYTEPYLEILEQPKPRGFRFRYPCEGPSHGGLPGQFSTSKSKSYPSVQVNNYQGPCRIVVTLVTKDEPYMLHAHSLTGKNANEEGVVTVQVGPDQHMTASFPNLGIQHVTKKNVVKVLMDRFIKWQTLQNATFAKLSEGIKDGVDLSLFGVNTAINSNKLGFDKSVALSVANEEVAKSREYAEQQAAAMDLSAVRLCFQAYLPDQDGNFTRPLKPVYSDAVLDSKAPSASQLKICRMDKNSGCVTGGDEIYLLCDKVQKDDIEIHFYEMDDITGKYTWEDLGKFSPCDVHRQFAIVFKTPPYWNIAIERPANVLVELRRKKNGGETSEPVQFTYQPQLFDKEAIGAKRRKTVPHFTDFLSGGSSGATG

Assay [3] addresses T3, GST-Nv-NF-kB (Ser allele) (Nematostella vectensis, UniProt A7UNT2 2-411).
T3 sequence: T2 sequence with Q21R, C66S, S207N, E215Q, V217A, E225K, A268E, D399E

For assay [4], the target named is T4, GST-Co-NF-kB (Capsaspora owczarzaki, UniProt F1ARL5 200-546).
T4 sequence: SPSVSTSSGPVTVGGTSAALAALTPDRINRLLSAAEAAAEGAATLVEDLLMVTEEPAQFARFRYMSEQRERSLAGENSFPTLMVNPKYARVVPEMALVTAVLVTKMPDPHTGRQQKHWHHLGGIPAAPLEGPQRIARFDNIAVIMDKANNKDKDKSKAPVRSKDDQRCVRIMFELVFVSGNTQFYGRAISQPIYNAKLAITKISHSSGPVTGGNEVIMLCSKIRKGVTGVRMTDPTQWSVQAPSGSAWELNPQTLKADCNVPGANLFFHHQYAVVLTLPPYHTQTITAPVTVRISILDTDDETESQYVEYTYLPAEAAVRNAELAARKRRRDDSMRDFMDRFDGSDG

For assay [5], the target named is T5, GST-Dm-Relish (Drosophila melanogaster, UniProt Q94527 99-473).
T5 sequence: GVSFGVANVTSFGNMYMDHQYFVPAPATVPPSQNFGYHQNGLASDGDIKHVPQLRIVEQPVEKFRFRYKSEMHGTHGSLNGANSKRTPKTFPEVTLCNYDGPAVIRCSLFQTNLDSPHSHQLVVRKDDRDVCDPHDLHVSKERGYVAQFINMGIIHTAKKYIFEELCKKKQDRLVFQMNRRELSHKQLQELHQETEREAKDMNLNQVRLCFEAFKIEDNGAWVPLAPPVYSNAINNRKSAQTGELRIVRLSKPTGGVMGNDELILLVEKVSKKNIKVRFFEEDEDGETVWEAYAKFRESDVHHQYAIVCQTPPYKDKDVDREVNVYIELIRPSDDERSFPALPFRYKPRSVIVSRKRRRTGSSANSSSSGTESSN

Assay [6] concerns the target T6, GST-Aq-NF-kB (Amphimedon queenslandica, UniProt A9Y5G7 2-389).
T6 sequence: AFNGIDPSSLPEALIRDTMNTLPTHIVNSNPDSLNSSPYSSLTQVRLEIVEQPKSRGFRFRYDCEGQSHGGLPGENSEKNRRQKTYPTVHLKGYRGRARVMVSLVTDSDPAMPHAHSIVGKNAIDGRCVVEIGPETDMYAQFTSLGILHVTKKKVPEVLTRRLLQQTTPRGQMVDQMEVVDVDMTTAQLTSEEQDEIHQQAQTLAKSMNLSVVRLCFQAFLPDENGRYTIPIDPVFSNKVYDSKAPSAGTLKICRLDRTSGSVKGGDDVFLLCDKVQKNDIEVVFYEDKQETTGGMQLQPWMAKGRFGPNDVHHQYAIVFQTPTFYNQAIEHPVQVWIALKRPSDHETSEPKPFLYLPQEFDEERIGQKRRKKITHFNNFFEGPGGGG

Assay [7] addresses GST-Hu-p50 (Homo sapiens, UniProt P19838 7-356).

Numbering of substitutions follows the chain as printed.

Chain of GST-Hu-p50 (P19838 7-356): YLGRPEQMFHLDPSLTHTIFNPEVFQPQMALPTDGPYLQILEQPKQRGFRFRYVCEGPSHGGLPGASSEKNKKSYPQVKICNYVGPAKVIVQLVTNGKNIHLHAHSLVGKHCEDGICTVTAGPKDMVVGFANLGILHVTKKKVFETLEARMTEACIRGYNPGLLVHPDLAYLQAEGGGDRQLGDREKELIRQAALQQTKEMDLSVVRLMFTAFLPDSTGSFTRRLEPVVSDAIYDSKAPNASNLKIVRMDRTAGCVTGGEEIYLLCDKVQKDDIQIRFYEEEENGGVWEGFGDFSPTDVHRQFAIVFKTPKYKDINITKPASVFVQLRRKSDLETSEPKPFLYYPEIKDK

Take “CCGATTAACATCAATATTTTCCCTGATGTTAATCGGGTCTTGATTCGCTTGACGCTGCTG”: the binding signal in assay [1] stood at 4.35 z-score; in assay [2] it was 6.75 z-score; in assay [3] it was 8.82 z-score; in assay [4], 6.01 z-score; in assay [5], 2.69 z-score; in assay [6], 4.5 z-score. In assay [7], this sequence yielded a binding signal of 5.3 z-score.
With “CCGATTAACATCAGGGGAACAAATGATGTTAATCGGGTCTTGATTCGCTTGACGCTGCTG”, the binding signal in assay [1] stood at 3.88 z-score; in assay [2], 4.83 z-score; in assay [3], 5.44 z-score; in assay [4] it was 7.72 z-score; in assay [5], 3.13 z-score; in assay [6], 4.15 z-score. For the same sequence, in assay [7], the binding signal amounted to 3.24 z-score.
With “CCGATTAACATCAATATTTCCCCTGATGTTAATCGGGTCTTGATTCGCTTGACGCTGCTG”, the binding signal in assay [1] was 8.09 z-score; in assay [2], 10.1 z-score; in assay [3], 13.2 z-score; in assay [4], 10.7 z-score; in assay [5], 5.87 z-score; in assay [6], 6.9 z-score. In assay [7], this sequence returned a binding signal of 7.24 z-score.
For “CCGATTAACATCAAAAAGTCCCCTGATGTTAATCGGGTCTTGATTCGCTTGACGCTGCTG”, the binding signal amounted to 9.45 z-score in assay [1]; 10.8 z-score in assay [2]; 11.1 z-score in assay [3]; 5.57 z-score in assay [4]; 10 z-score in assay [5]; 8.93 z-score in assay [6]. Also, the binding signal in assay [7] amounted to 7.85 z-score.
Consider “CCGATTAACATCAAATTTCCCCATGATGTTAATCGGGTCTTGATTCGCTTGACGCTGCTG”, for which the binding signal in assay [1] is 7.86 z-score; in assay [2] it was 9.05 z-score; in assay [3], 10.8 z-score; in assay [4], 9.42 z-score; in assay [5], 4.87 z-score; in assay [6], 7.31 z-score. Besides, the binding signal in assay [7] was determined as 6.68 z-score.
Take “CCGATTAACATCAAAATGTCCCCTGATGTTAATCGGGTCTTGATTCGCTTGACGCTGCTG”: the binding signal turned out to be 6.81 z-score in assay [1]; 6.47 z-score in assay [2]; 7.12 z-score in assay [3]; 5.57 z-score in assay [4]; 6.24 z-score in assay [5]; 5.89 z-score in assay [6]. Besides, the binding signal in assay [7] came to 5.58 z-score.
In the case of “CCGATTAACATCAAGGATTCCCCTGATGTTAATCGGGTCTTGATTCGCTTGACGCTGCTG”, the binding signal in assay [1] was determined as 9.7 z-score; in assay [2], 10.5 z-score; in assay [3] it was 10 z-score; in assay [4], 6.56 z-score; in assay [5], 9.55 z-score; in assay [6], 7.75 z-score. The same sequence displayed a binding signal in assay [7] of 6.89 z-score.
As for “CCGATTAACATCAAGTATTCCCCTGATGTTAATCGGGTCTTGATTCGCTTGACGCTGCTG”, the binding signal in assay [1] was 8.17 z-score; in assay [2] it was 9.28 z-score; in assay [3], 8.86 z-score; in assay [4], 7.58 z-score; in assay [5] it was 7.14 z-score; in assay [6], 6.74 z-score. In assay [7], this sequence displayed a binding signal of 5.87 z-score.
For “CCGATTAACATCAGGGAAATCAATGATGTTAATCGGGTCTTGATTCGCTTGACGCTGCTG”, the binding signal in assay [1] worked out at 2.16 z-score; in assay [2], 3.6 z-score; in assay [3], 4.65 z-score; in assay [4], 3.49 z-score; in assay [5], 1.09 z-score; in assay [6], 2.67 z-score. In addition, the binding signal in assay [7] was determined as 2.57 z-score.
As to “CCGATTAACATCAGGGGGACTAATGATGTTAATCGGGTCTTGATTCGCTTGACGCTGCTG”, the binding signal is 5.06 z-score in assay [1]; 4.36 z-score in assay [2]; 4.4 z-score in assay [3]; 4.79 z-score in assay [4]; 2.76 z-score in assay [5]; 4.27 z-score in assay [6]. Moreover, the binding signal in assay [7] is 3.8 z-score.
As for “CCGATTAACATCAACTCTCCCCCTGATGTTAATCGGGTCTTGATTCGCTTGACGCTGCTG”, the binding signal stood at 5.78 z-score in assay [1]; 4.61 z-score in assay [2]; 5.62 z-score in assay [3]; 7.94 z-score in assay [4]; 2.14 z-score in assay [5]; 4.72 z-score in assay [6]. The same sequence showed a binding signal in assay [7] of 4.41 z-score.
On to “CCGATTAACATCAGGGGAAAGGATGATGTTAATCGGGTCTTGATTCGCTTGACGCTGCTG”, for which the binding signal in assay [1] is 4.44 z-score; in assay [2] it was 5.7 z-score; in assay [3], 6.71 z-score; in assay [4], 4.77 z-score; in assay [5], 1.2 z-score; in assay [6], 4.14 z-score. Besides, the binding signal in assay [7] is 3.87 z-score.

Source of the values: article PMC5700166.
